rTrxR1 inhibitor – rat TrxR1 inhibition; O89049; recombinant rTrxR1, NADPH fluorescence consumption, selenite substrate; Potency, µM (top dose mostly 114 µM), inactives show at the highest dose activity change, negative = inhibition, actives largely listed as inhibitors; 1% of 390,000 active; further: on the % scale 0 is the no-effect control and ±100 the full control effect; nearly all actives have a fitted effect of over 65% in size
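Rat TrxR1 (90 nM in the dispensed reagent) was pre-reduced with 400 uM NADPH for 5 min at room temperature, then incubated with compound for 15 min. After 400 uM selenite was added, NADPH fluorescence (Ex 340/Em 450 nm) was followed for 8 min.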
GLP-1R agonist – GLP-1 receptor (human) agonism. AID 624172. Potency, µM (titrated, usually from 45.6 µM), inactives show at the highest dose activation, usual class: activators. 0.007% of 380,000 active. P43220. HEK293 GLP-1R CRE-luciferase, luminescence, 4-6 h; cells express a hypersensitive GLP-1R form; further: % of control where 0% means no effect
Target sequence (P43220 whole entry, looked up): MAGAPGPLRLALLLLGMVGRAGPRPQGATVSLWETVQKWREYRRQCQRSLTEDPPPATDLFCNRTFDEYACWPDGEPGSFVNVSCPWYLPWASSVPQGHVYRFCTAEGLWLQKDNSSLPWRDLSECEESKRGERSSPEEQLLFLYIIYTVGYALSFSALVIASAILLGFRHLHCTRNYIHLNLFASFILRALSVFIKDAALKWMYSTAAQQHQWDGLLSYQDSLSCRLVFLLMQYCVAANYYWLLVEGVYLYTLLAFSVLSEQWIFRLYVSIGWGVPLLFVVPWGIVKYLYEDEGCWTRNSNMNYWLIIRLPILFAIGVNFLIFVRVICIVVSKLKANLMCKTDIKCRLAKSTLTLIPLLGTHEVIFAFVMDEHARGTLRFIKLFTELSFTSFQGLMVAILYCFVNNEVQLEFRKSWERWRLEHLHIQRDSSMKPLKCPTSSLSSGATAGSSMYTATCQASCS
TrxR1 substrate – rat thioredoxin reductase 1 substrate activity | O89049 | purified TrxR1 substrate turnover, NADPH consumption readout | Potency, µM (series often up to 114 µM), for inactives: at the highest dose activity change, negative = substrate turnover | 0.01% of 390,000 active; further: on the % scale 0 is the no-effect control and ±100 the full control effect; nearly all actives have a fitted effect of over 50% in size
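Rat TrxR1, dispensed at 90 nM, was prereduced with 400 uM NADPH (final) for 5 min at ~22 deg C, then incubated with compound 15 min before 400 uM selenite. A first-read NADPH fluorescence drop versus no-compound background flagged substrates.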
GLP1R cytotox – cytotoxicity in counter-screen for GLP-1R inverse agonists; 0.13% of 410,000 active; HEK293 cAMP-luciferase reporter cells, luminescence, 24 h; Potency, µM (top dose mostly 38.3 µM), for the others: at the top dose activity change, negative = inhibition, usual class: inhibitors;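 further: loss of luciferase light is scored as toxicity; on the % scale 0 is the no-effect control and ±100 the full control effect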
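Cells in DMEM/10% Nu serum/1% pen-strep, 1536-well format. Pre-incubated 12 h, dosed with 23 nL compound, incubated a further 24 h. Luciferase detection, 12 min at room temp, luminescence.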
mIDH1 inhibitor – human IDH1 R132H inhibition. O75874. IDH1-R132H enzyme, NADPH consumption, diaphorase/resazurin fluorescence. Potency, µM (highest dose often 76.6 µM), for the others: at the highest dose activity change, negative = inhibition, actives largely listed as inhibitors. 0.093% of 390,000 active; further: on the % scale 0 is the no-effect control and ±100 the full control effect; nearly all actives have a fitted effect of over 65% in size
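IDH1-R132H (0.5 ug/mL) preincubated 30 min with compound, then NADPH (0.016 mM) and alpha-KG (2 mM) added; 80 min at RT, pH 7.5. Remaining NADPH coupled via diaphorase/resazurin to fluorescence (540/590 nm); concentration-response curves normalized to no-enzyme control.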
GLP-1R inv ag – inverse agonists of human GLP-1 receptor | HEK293 GLP-1R CRE-luciferase, luminescence, 24 h; GLP-1R form is constitutively active | Potency, µM (top dose mostly 38.3 µM), inactives show at the top dose activity change, negative = inhibition, hits mostly inhibitors | 1.6% of 410,000 active | AID 624417; further: on the % scale 0 is the no-effect control and ±100 the full control effect; nearly all actives have a fitted effect of over 55% in size
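Cells are plated, allowed 12 hours at 37 deg C, then treated with compounds for 24 hr before luciferase detection reagent is added and luminescence is read after 12 min at room temperature. The HEK293 line carries constitutively active GLP-1R with a cAMP-responsive reporter.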
* hit, by the source's call; u = inconclusive; x = not tested or not shown; [ ] = another dose, or the depositor's remark. Sampled rows, rich in hits. Any-hit rate of the full collection: about 2.7%. The call rests on the fitted dose curve; in most records, active means well fitted curve in the direction sought with a large enough effect; inconclusive means small, poorly fitted or top-dose-only effect, or another doubt; inactive means no such curve, though single readings can be large; an effect the other way counts as inactive or inconclusive. Potency means the concentration at half of the fitted maximal effect.

SMILES	rTrxR1 inhibitor	GLP-1R agonist	TrxR1 substrate	GLP1R cytotox	mIDH1 inhibitor	GLP-1R inv ag
CCOCCCN1C(=O)CN(C2CCCCCC2)C(=O)C1c1ccc(OCC)c(OC)c1 (configuration not stated)	-0.1%[57.1 µM]	x	-4.8%[57.1 µM]	-5.1%	29.7%	28.1%
CC(C)(C)OC(=O)N1CCC(c2c(C(=O)Nc3cccc(C(F)(F)F)c3)cnn2-c2ccc(F)cc2F)CC1	33.4%	x	-2.8%	4.3%	-13.3%	5.01µM*
C/C=C\C=C/C(=O)Nc1cccc(C2=NOC3(C2)C[C@@H](C(N)=O)N(C(=O)C2(C)CC2)C3)c1 (some centres not stated)	28.2µM*	6.8%	3.2%	-2.1%	-8.5%	15.8%
O=[N+]([O-])c1ccc(C2CCCC/C2=N\OCc2cccc(F)c2)c([N+](=O)[O-])c1 (configuration not stated)	6.1%	-3.8%	-3.9%	20.9%	5.8%	10µM*
O=C(NC1CCCC1)c1ccc(CS(=O)Cc2ccccc2Cl)o1 (configuration not stated)	50.1µM*	7.1%	5.7%	-14.5%	10.3%	-0.5%
O=Cc1ccnc2ccccc12	5.5%	x	-4.0%	x	x	x
O=C(Nc1ccccc1C(=O)OCc1cc(=O)n2nc(C3CC3)sc2n1)c1cccc(F)c1	0.9%[57.1 µM]	x	-3.4%[57.1 µM]	7.0%	5.3%	-8.6%
C(=C\c1c[nH]c2ccccc12)/c1nccc2ccccc12	1.3%	x	-4.2%	x	x	x
CN(C)C(=O)c1ccc(/C=C/c2ccnc3ccccc23)cc1	-35.0%	x	-9.2%	x	x	x
CCCCC1=CC2=C(c3ccco3)C(=O)C(C)(OC(=O)c3ccc(OC)cc3)C(=O)C2=CN1CCCCO (configuration not stated)	u	-4.7%	-5.4%	-4.9%	-0.9%	-0.8%
COc1cccc(CNC(=O)c2cc3c(s2)-c2c(C)cccc2OC3)c1	u	x	242.4%	4.3%	-2.7%	u
CCN1C/C(=C\c2cccc([N+](=O)[O-])c2)C(=O)/C(=C/c2cccc([N+](=O)[O-])c2)C1	u	-17.4%	-6.5%	5.01µM*	3.3%	u
CCOC(=O)N/N=C\c1ccc([N+](=O)[O-])o1	7.08µM*	-1.8%	-6.1%	-0.3%	1.6%	9.7%
O=C(NCc1ccccn1)c1cc(-c2ccc(-c3ccccc3)cc2)nc2ccccc12	-4.0%	3.1%	76.1%	-8.0%	-14.7%	2µM*
Cc1ccccc1C(=O)NCc1ccc2c(c1)CCN2C(=O)c1ccc(F)cc1	-3.1%[57.1 µM]	x	-6.5%[57.1 µM]	1.3%	u	-10.5%
O=[N+]([O-])c1c(NCCCO)cc(Sc2nc3ccccc3s2)c2nonc12	0.631µM*	-24.6%	-0.7%	u	6.5%	-20.3%
Cc1ccc2nccnc2c1	u	x	-11.4%	x	x	x
COc1cccc(C(=O)Nc2ccccc2C(=O)OCc2cc(=O)n3c4c(sc3n2)CCCC4)c1	u	x	2.0%[57.1 µM]	9.2%	-21.7%	-31.8%
Cc1ccc(-c2cc(C(=O)N3CCN(S(=O)(=O)c4ccc(Br)cc4)CC3)[nH]n2)c(C)c1	21.8%	x	9.2%	0.0%	-2.1%	17.8%
Cc1ccc2nc3cc([N+](=O)[O-])cc([N+](=O)[O-])c3cc2c1	50.1µM*	16.5%	-3.7%	u	11.5%	16.5%
CCO[C@@H](Cc1ccc(OCCc2ccc(OS(C)(=O)=O)cc2)cc1)C(=O)O	x	6.7%	x	x	x	x
O=C(O)Cc1cn(Cc2ccc(F)cc2)c2ccccc12	8.6%	0.8%	5.7%	-13.6%	8.1%	-5.3%
COc1ccccc1N1CCN(C(=O)c2cc(-c3ccc(F)cc3)[nH]c2C)CC1	11.0%	-0.2%	0.4%	u	0.8%	11.2µM*
Cc1ccc2nc(CSc3nnc(NC(=O)c4ccc(C(C)(C)C)cc4)s3)cc(=O)n2c1	16.3%[57.1 µM]	x	0.2%[57.1 µM]	-5.4%	1.8%	-4.0%
CNc1ncnc2c1ncn2[C@H]1C[C@H](OP(=O)(O)O)[C@@H](COP(=O)(O)O)O1	u	x	10.5%[57.1 µM]	x	x	x
SMILES	rTrxR1 inhibitor	GLP-1R agonist	TrxR1 substrate	GLP1R cytotox	mIDH1 inhibitor	GLP-1R inv ag
CC(C)N(Cc1nc(-c2ccc(Cl)cc2)no1)C(=O)C(c1ccccc1)c1ccccc1	-9.6%	1.8%	-12.1%	5.5%	3.0%	u
COc1ccc(OC)c(S(=O)(=O)Nc2cc(OC)c(Cl)cc2OC)c1	20.1%	2.2%	0.3%	6.8%	3.1%	0.0%
CCCCN(CCCC)c1ncnc2nc[nH]c12	13.9%[57.1 µM]	7.9%	-6.8%	-8.1%	-13.5%	4.47µM*
O=C(NCCSc1c[nH]c2ccccc12)c1ccc(Br)o1	2.5%[57.1 µM]	-3.8%	2.9%[57.1 µM]	-16.8%	4.6%	u
Cc1ccccc1C(=O)NC1(C(F)(F)F)N=C(c2ccccc2)N(C2CCCCC2)C1=O (configuration not stated)	-0.7%	-3.1%	-8.4%	2.4%	-4.1%	u
Cc1ccc(C)n1-c1nn(S(=O)(=O)c2ccccc2)c2cccc(F)c12	-13.6%	12.2%	-5.6%	22.6%	1.0%	u
Cc1ccc(S(=O)(=O)NC(=S)NC2CCCCC2)cc1	3.55µM*	0.6%	8.2%	1.4%	-9.5%	5.7%
CCOC(=O)C1(Cc2ccccc2C)CCCN(C(=O)c2sccc2C)C1 (configuration not stated)	11.1%	4.3%	3.6%	0.8%	7.0%	10µM*
O=C(CSc1nc2ccccc2nc1Cc1ccc(Cl)cc1)N1CCN(c2ccccc2)CC1	30.0%[57.1 µM]	x	1.8%[57.1 µM]	3.2%	4.7%	10.8%
COc1ccc(CNC(=O)c2ccc(Cl)c(S(=O)(=O)N3CCCCCC3)c2)cc1	x	6.1%	x	0.0%	-0.1%	10µM*
COc1ccc(/C=N/Nc2nccnc2Cl)cc1	-2.2%	-6.0%	-8.2%	u	7.6%	11.2µM*
COC(=O)CSc1nc(SC)nc2c1sc1nc(-c3ccco3)c3c(c12)CC(C)(C)OC3	15.0%	9.9%	0.1%	19.3%	0.1%	22.8%
COc1ccc(C(=O)N/N=C/c2sc3ccccc3c2O)cc1	-3.6%[57.1 µM]	-0.7%	-7.3%[57.1 µM]	u	5.8%	1.58µM*
O=C(CSc1ccc(-c2ccco2)nn1)NCc1ccc(Cl)cc1	28.2µM*	0.2%	1.4%	-10.9%	3.9%	-6.6%
CC1(C)CC(=O)C2=C(C1)OC1=C(C(=O)CC(C)(C)C1)C2c1ccc(O)c([N+](=O)[O-])c1	17.7%	11.4%	4.6%	-19.4%	12.7%	0.1%
O=C(O)c1ccccc1S(=O)(=O)Cc1ccccc1	19.6%	-0.9%	13.4%	8.7%	3.2%	0.0%
COc1ccc2c(c1)c1nnc(SC)nc1n2Cc1ccccc1	7.7%	x	0.6%	x	x	x
CN1CCN(C(c2cccnc2)c2ccc3cccnc3c2O)CC1 (configuration not stated)	5.01µM*	18.4%	7.7%	u	-3.5%	2.0%

Compound activity (PubChem)
